# Experimental data: PubChem BioAssay (NCATS)
# Results filed as inconclusive are left out. The source made the active and inactive calls. Calls come from the whole dose curve; as a rule, active = well fitted curve in the direction sought with a large enough effect; inconclusive = small, poorly fitted or top-dose-only effect, or another doubt; inactive = no such curve, though single readings can be large; an effect the other way counts as inactive or inconclusive.
# What was measured:
# [1] = Quantitative High-Throughput drug screen in 47 multiple myeloma cell lines against the NCATS MIPE library collection: JJN3_DSMZ cell viability assay (AID 1918966; note: potency is the fitted concentration of half-maximal effect; nearly all actives have a fitted effect of over 50% in size)
# Procedure, shortened: (§1)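 Inhibition of cell viability is measured here. Each line was plated at 500 cells per well, treated with MIPE 4.0 drugs, kept 48 hours at 37C, then assayed for ATP content by CellTiter-Glo luminescence.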
# [2] = Quantitative High-Throughput drug screen in 47 multiple myeloma cell lines against the NCATS MIPE library collection: H1112_PLB cell viability assay (AID 1918967; note: nearly all actives have a fitted effect of over 30% in size; note: potency is the fitted concentration of half-maximal effect)
# Procedure, shortened: as §1
# [3] = Quantitative High-Throughput drug screen in 47 multiple myeloma cell lines against the NCATS MIPE library collection: Karpas25_ECACC cell viability assay (AID 1918968; note: nearly all actives have a fitted effect of over 35% in size; note: potency is the fitted concentration of half-maximal effect)
# Procedure, shortened: as §1
# [4] = Quantitative High-Throughput drug screen in 47 multiple myeloma cell lines against the NCATS MIPE library collection: KMS27_JCRB cell viability assay (AID 1918970); settings: KMS27 myeloma cells, CellTiter-Glo ATP viability, 48 h; viability (% of DMSO): at 45.8 µM (top of the series); note: nearly all actives have a fitted effect of over 30% in size; note: potency is the fitted concentration of half-maximal effect
# Procedure, shortened: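 CellTiter-Glo luminescence after 48 h drug exposure at 37 °C; 500 cells/well, 1536-well format, pin-tool compound addition; DMSO = 100%, media-only = 0% viability.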
# [5] = Quantitative High-Throughput drug screen in 47 multiple myeloma cell lines against the NCATS MIPE library collection: KMS12BM_JCRB cell viability assay (AID 1918971); note: potency is the fitted concentration of half-maximal effect; nearly all actives have a fitted effect of over 35% in size
# Procedure, shortened: (§2)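 qHTS of the MIPE 4.0 collection: 500 myeloma cells/well, 48 h drug exposure at 37C in 5% CO2, then CellTiter-Glo for 5 min at room temperature before luminescence reading.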
# [6] = Quantitative High-Throughput drug screen in 47 multiple myeloma cell lines against the NCATS MIPE library collection: KMS12PE_JCRB cell viability assay (AID 1918972); note: nearly all actives have a fitted effect of over 30% in size; note: potency is the fitted concentration of half-maximal effect
# Procedure, shortened: (§3)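 Steps: seed 500 cells per well; pin-transfer MIPE 4.0 library; incubate 48 h at 37C, 5% CO2, humidified; add CellTiter-Glo, 5 min room temperature; read luminescence.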
# [7] = Quantitative High-Throughput drug screen in 47 multiple myeloma cell lines against the NCATS MIPE library collection: NCIH929_DSMZ cell viability assay (AID 1918978); note: nearly all actives have a fitted effect of over 35% in size; note: potency is the fitted concentration of half-maximal effect
# Procedure, shortened: (§4)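 Inhibition of viability over 48 h was scored by ATP content (CellTiter-Glo) in 500-cell wells. Zero and full viability were defined by media-only and DMSO-only wells.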
# [8] = Quantitative High-Throughput drug screen in 47 multiple myeloma cell lines against the NCATS MIPE library collection: OCIMY1_PLB cell viability assay (AID 1918979); note: nearly all actives have a fitted effect of over 35% in size
# Procedure, shortened: as §4
# [9] = Quantitative High-Throughput drug screen in 47 multiple myeloma cell lines against the NCATS MIPE library collection: MM1S_ATCC cell viability assay (AID 1918980); note: potency is the fitted concentration of half-maximal effect; nearly all actives have a fitted effect of over 45% in size
# Procedure, shortened: as §4
# [10] = Quantitative High-Throughput drug screen in 47 multiple myeloma cell lines against the NCATS MIPE library collection: LP1_DSMZ cell viability assay (AID 1918982)
# Procedure, shortened: as §4
# [11] = Quantitative High-Throughput drug screen in 47 multiple myeloma cell lines against the NCATS MIPE library collection: L363_DSMZ cell viability assay (AID 1918984); settings: L363 myeloma viability, CellTiter-Glo ATP luminescence, 48 h; viability (% of control): at 45.8 µM (top of the series); note: nearly all actives have a fitted effect of over 40% in size; note: potency is the fitted concentration of half-maximal effect
# Procedure, shortened: as §4
# [12] = Quantitative High-Throughput drug screen in 47 multiple myeloma cell lines against the NCATS MIPE library collection: KMS20_JCRB cell viability assay (AID 1918973); note: nearly all actives have a fitted effect of over 45% in size; note: potency is the fitted concentration of half-maximal effect
# Procedure, shortened: as §1
# [13] = Quantitative High-Throughput drug screen in 47 multiple myeloma cell lines against the NCATS MIPE library collection: MM1R_ATCC cell viability assay (AID 1918981); note: nearly all actives have a fitted effect of over 35% in size; note: potency is the fitted concentration of half-maximal effect
# Procedure, shortened: as §4
# [14] = Quantitative High-Throughput drug screen in 47 multiple myeloma cell lines against the NCATS MIPE library collection: KMS34_JCRB cell viability assay (AID 1918985); note: nearly all actives have a fitted effect of over 40% in size; note: potency is the fitted concentration of half-maximal effect
# Procedure, shortened: as §4
# [15] = Quantitative High-Throughput drug screen in 47 multiple myeloma cell lines against the NCATS MIPE library collection: INA6_PLB cell viability assay (AID 1918965; note: potency is the fitted concentration of half-maximal effect; nearly all actives have a fitted effect of over 55% in size)
# Procedure, shortened: as §3
# [16] = Quantitative High-Throughput drug screen in 47 multiple myeloma cell lines against the NCATS MIPE library collection: KMS28PE_JCRB cell viability assay (AID 1918983)
# Procedure, shortened: as §4
# [17] = Quantitative High-Throughput drug screen in 47 multiple myeloma cell lines against the NCATS MIPE library collection: KMS26_JCRB cell viability assay (AID 1918975); note: potency is the fitted concentration of half-maximal effect; nearly all actives have a fitted effect of over 45% in size
# Procedure, shortened: as §2
# [18] = Quantitative High-Throughput drug screen in 47 multiple myeloma cell lines against the NCATS MIPE library collection: MMM1_PLB cell viability assay (AID 1918976)
# Procedure, shortened: as §4
# [19] = Quantitative High-Throughput drug screen in 47 multiple myeloma cell lines against the NCATS MIPE library collection: MOLP8_DSMZ cell viability assay (AID 1918977); note: nearly all actives have a fitted effect of over 45% in size; note: potency is the fitted concentration of half-maximal effect
# Procedure, shortened: as §4
SMILES,Potency [1],Potency [2],Potency [3],Potency [4],Potency [5],Potency [6],Potency [7],Potency [8],Potency [9],Potency [10],Potency [11],Potency [12],Potency [13],Potency [14],Potency [15],Potency [16],Potency [17],Potency [18],Potency [19]
Cc1c(-c2cccc3c(CCCOc4cccc5ccccc45)c(C(=O)O)n(Cc4cccnc4)c23)c(COc2ccc(N3CCN([S+](=O)([O-])N(C)C)CC3)cc2)nn1C,23.5 µM (active),20.9 µM (active),20.9 µM (active),inactive,23.5 µM (active),inactive,3.72 µM (active),inactive,23.5 µM (active),18.7 µM (active),inactive,,,,,,,,
CC[C@H]1OC(=O)[C@H](C)[C@@H](O[C@H]2C[C@@](C)(OC)[C@@H](O)[C@H](C)O2)[C@H](C)[C@@H](O[C@@H]2O[C@H](C)C[C@H](N(C)C)[C@H]2O)[C@](C)(O)C[C@H](C)C(=NOCOCCOC)[C@H](C)[C@@H](O)[C@]1(C)O,13.2 µM (active),inactive,inactive,inactive,,inactive,inactive,inactive,20.9 µM (active),,,inactive,inactive,inactive,,,,,
COc1cc(Cl)cn2c(-c3cccc(NC4CNC4)n3)cnc12,,,,,20.9 µM (active),,,,,,,,16.6 µM (active),,16.6 µM (active),20.9 µM (active),,,
COc1cc2nccc(Oc3ccc(NC(=O)Nc4ccc(F)cc4F)c(F)c3)c2cc1OC,20.9 µM (active),inactive,inactive,,11.8 µM (active),inactive,inactive,,,9.35 µM (active),inactive,,2.96 µM (active),,,6.62 µM (active),,,
CC(C)CN(C[C@@H](O)[C@H](Cc1ccccc1)NC(=O)O[C@H]1CO[C@H]2OCC[C@H]21)S(=O)(=O)c1ccc(N)cc1,23.5 µM (active),2.09 µM (active),3.72 µM (active),,20.9 µM (active),inactive,,inactive,2.35 µM (active),3.72 µM (active),,2.96 µM (active),1.32 µM (active),inactive,,20.9 µM (active),3.32 µM (active),20.9 µM (active),inactive
Oc1cc(O)cc(C=Cc2ccc(O)c(O)c2)c1,16.6 µM (active),13.2 µM (active),7.43 µM (active),18.7 µM (active),,18.7 µM (active),6.62 µM (active),,26.4 µM (active),,,2.96 µM (active),20.9 µM (active),11.8 µM (active),,,23.5 µM (active),23.5 µM (active),18.7 µM (active)
Cc1cccc(-c2[nH]c(C(C)(C)C)nc2-c2ccc3c(c2)OCO3)n1,14.8 µM (active),1.32 µM (active),0.526 µM (active),1.32 µM (active),18.7 µM (active),3.72 µM (active),6.62 µM (active),,16.6 µM (active),,2.35 µM (active),2.35 µM (active),,18.7 µM (active),,20.9 µM (active),16.6 µM (active),,6.62 µM (active)
